# Assay results from PubChem BioAssay (NCATS).
# Results filed as inconclusive are left out. Where a call stands in place of a potency, no number is given. Active and inactive are the calls of the source. Unless noted, calls follow the shape of the dose curve; as a rule, active = well fitted inhibition curve with a large enough effect; inconclusive = small, poorly fitted or top-dose-only effect; inactive = flat fitted curve, though single readings scatter.
# Target: DNA dC->dU-editing enzyme APOBEC-3G (Homo sapiens) (UniProt Q9HC16)
# Sequence (Q9HC16 whole entry, looked up): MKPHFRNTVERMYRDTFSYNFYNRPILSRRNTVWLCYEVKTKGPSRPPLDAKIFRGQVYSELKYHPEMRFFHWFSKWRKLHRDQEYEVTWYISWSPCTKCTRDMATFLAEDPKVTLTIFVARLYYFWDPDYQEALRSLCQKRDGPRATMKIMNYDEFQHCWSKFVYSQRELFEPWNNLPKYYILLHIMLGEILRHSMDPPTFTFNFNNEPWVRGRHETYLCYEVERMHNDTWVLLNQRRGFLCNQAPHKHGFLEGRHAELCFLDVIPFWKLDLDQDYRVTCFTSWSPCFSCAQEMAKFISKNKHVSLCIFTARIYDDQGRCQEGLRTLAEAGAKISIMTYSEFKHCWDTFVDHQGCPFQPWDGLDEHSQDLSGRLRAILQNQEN
# Assay: qHTS for inhibitors of Vif-A3G interactions: Validation (AID 588379)
# Conditions: Vif-A3G protein interaction assay; series mostly up to 46.1 µM
# Outline: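 HeLa cells stably expressing Vif and A3G-eYFP, 700 cells/well, incubated overnight at 37 deg C, then exposed to compound overnight at 37 deg C. Inhibition of Vif-mediated degradation read as increased yellow fluorescence (Ex 488/Em 500-530) by laser-scanning cytometry.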
row,SMILES,outcome
1,COC(=O)Nc1nc2ccc(C(=O)c3cccs3)cc2[nH]1,inactive
2,CCOC(=O)c1ncn2c1CN(C)C(=O)c1cc(F)ccc1-2,inactive
3,COc1ccc2c(c1)c(CC(=O)O)c(C)n2C(=O)c1ccc(Cl)cc1,inactive
4,CN1CCC(=C2c3ccccc3C=Cc3ccccc32)CC1,inactive
5,Nc1nnc(-c2cccc(Cl)c2Cl)c(N)n1,inactive
6,OCCN(CCO)c1nc(N2CCCCC2)c2nc(N(CCO)CCO)nc(N3CCCCC3)c2n1,inactive
7,CCC1(c2ccccc2)C(=O)NCNC1=O,inactive
8,O=C(c1ccc(F)cc1)C1CCN(CCn2c(=O)[nH]c3ccccc3c2=O)CC1,inactive
9,Nc1ccn([C@H]2CC[C@@H](CO)O2)c(=O)n1,inactive
10,CNCCCC12CCC(c3ccccc31)c1ccccc12,inactive

# Target: Bile acid receptor (Homo sapiens) (UniProt Q96RI1)
# Sequence (Q96RI1 whole entry, looked up): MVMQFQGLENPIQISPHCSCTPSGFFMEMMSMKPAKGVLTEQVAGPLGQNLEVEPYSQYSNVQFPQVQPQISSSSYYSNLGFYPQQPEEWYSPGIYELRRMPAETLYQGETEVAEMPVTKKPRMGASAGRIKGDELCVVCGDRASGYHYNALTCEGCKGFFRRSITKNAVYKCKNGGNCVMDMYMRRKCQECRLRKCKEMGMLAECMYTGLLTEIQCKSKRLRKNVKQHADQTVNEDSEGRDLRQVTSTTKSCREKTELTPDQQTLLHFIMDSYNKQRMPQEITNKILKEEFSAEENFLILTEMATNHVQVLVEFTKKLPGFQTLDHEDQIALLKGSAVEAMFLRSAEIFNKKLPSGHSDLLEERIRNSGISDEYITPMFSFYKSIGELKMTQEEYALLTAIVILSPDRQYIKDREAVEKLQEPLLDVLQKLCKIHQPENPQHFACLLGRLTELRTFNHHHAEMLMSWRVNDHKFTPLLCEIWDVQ
# Assay: qHTS assay for small molecule antagonists of farnesoid X receptor signaling (AID 588526; calls by dose curve; also: potency is read from the fitted curve at half-maximal effect)
# Conditions: HEK293T FXR-UAS-bla, beta-lactamase ratio, antagonist mode; series mostly up to 76.7 µM
# Outline: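 Antagonist mode: titrated compounds tested against chenodeoxycholic acid stimulation (normalized to 50 uM CDCA and DMSO) in GeneBLAzer HEK293T cells for 16 h. Beta-lactamase read by CCF4 fluorescence; IC50 from Hill fits.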
row,SMILES,Potency
1,Cc1cn([C@H]2C=C[C@@H](CO)O2)c(=O)[nH]c1=O,inactive
2,CC(C)C(=O)Nc1ccc([N+](=O)[O-])c(C(F)(F)F)c1,inactive
3,CCC1(c2ccccc2)C(=O)NCNC1=O,inactive
4,O=c1c(-c2ccc(O)cc2)coc2cc(O)cc(O)c12,25.1 µM (active)
